# AHR activator: AHR activators, primary screen, cell-based, luminescence, luciferase reporter, human | AHR-responsive luciferase reporter cells | activation, % at 5 µM | actives 2.5% (n = 320,000) | AID 2796, 2010; in the data active means activation above about 47%;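 further: 0% = vehicle wells and 100% = reference agonist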
# Target sequence (P35869 whole entry, looked up): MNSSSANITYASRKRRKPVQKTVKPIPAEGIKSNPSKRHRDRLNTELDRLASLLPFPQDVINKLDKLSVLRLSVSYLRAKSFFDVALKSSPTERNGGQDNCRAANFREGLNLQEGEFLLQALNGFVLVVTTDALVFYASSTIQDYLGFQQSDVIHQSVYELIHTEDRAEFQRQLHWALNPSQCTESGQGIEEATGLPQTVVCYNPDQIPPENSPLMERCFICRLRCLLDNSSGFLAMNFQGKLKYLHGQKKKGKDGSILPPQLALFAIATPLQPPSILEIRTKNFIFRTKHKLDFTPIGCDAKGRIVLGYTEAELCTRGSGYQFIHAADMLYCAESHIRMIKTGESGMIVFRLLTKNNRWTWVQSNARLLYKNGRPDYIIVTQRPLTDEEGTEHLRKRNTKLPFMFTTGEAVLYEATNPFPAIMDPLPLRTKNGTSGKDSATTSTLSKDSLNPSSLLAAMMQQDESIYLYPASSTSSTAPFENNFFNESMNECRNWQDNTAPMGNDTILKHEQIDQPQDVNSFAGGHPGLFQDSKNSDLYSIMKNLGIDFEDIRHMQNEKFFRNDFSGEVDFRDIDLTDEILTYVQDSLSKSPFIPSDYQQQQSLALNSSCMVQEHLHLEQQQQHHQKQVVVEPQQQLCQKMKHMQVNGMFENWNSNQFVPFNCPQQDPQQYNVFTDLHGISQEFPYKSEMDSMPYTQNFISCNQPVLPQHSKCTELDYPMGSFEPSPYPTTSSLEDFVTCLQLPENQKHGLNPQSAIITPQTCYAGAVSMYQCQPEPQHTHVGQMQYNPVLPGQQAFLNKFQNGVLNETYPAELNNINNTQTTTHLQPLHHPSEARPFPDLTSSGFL
# proKLK7 act: proKLK7 zymogen activators, primary screen, biochemical, fluorescence intensity; Kallikrein-7 (Homo sapiens), P49862; purified proKLK7, EDANS-DABCYL substrate fluorescence; 100% is mature enzyme control, 0% vehicle; activation, % at 7 µM; actives 0.9% (n = 370,000); AID 652039, 2013;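 active means activation above the mean of all tested compounds plus 3 SD, computed per campaign excluding outliers beyond control limits, cut at about 13% in these data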
# ADAM10 inh: human ADAM10 inhibitors, primary screen, biochemical, QFRET, HTS. actives 0.62% (n = 370,000). inhibition, % at 7 µM. AID 720582, 2013. recombinant ADAM10, EDANS/DABCYL FRET peptide cleavage, 3 h;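 active means inhibition above a per-campaign cutoff equal to the mean of compounds falling between control-based bounds plus 3 SD, cut at about 20% in these data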;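 further: 0% = DMSO wells while the 100% control is not disclosed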
# GRIN3A LBD mod: binders of NR3A ligand-binding domain, primary screen, biophysical, differential scanning fluorimetry, uHTS; Glutamate receptor ionotropic, NMDA 3A (GRIN3A) ligand-binding domain; NR3A LBD differential scanning fluorimetry, Tm shift; 0% = protein alone, 100% = glycine-bound protein; Tm shift relative to glycine control, % at 25 µM; actives 2.5% (n = 340,000); AID 1259313, 2017;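 active means melting temperature shift of at least 10% of the positive control shift, at one fixed dose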
# rCAG RNA binder: binders of r(CAG) RNA repeats, primary screen, biochemical, fluorescence | r(CAG) RNA repeat, TO-PRO-1 dye displacement fluorescence | inhibition, % at 3 µM | AID 651821, 2012 | actives 1.3% (n = 370,000);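 active means inhibition above the plate cutoff, the mean of all test compounds on that plate plus 3 SD, cut at about 35% in these data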;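 further: 0% = DMSO alone and 100% = 100 µM mitoxantrone as full dye displacement; higher means more dye released from RNA so lower well fluorescence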
# ADAM17 inh: ADAM17 inhibitors, primary screen, biochemical, QFRET. recombinant ADAM17, EDANS/DABCYL FRET peptide cleavage. inhibition, % at 6.95 µM. actives 0.83% (n = 370,000);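 active means inhibition above the mean of compounds lying between control limits plus 3 SD, set per campaign, cut at about 8.5% in these data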;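 further: 0% = DMSO-only wells as the low control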
# ADAM10 confirm: human ADAM10 inhibitors, confirmation, biochemical, QFRET, triplicate | shares compounds with ADAM10 inh | ADAM10 QFRET peptide cleavage, EDANS fluorescence | inhibition, % at 6.95 µM | actives 1% (n = 2,100);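 active means inhibition above about 20% chosen separately for each screening run, limit read from the data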;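 further: 0% = DMSO wells and 100% = marimastat wells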
# ADAM17 ctr: ADAM17 inhibitors, counter-screen for ADAM10 exosite inhibitor project, biochemical, QFRET, high throughput; shares compounds with ADAM10 inh; ADAM17 QFRET peptide cleavage, EDANS fluorescence; inhibition, % at 6.95 µM; actives 0.5% (n = 2,100); AID 743214, 2013;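 active means mean triplicate inhibition above the solvent-only control wells' mean plus 3 SD, cut at about 12% in these data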;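 further: 0% = DMSO wells and 100% = marimastat wells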
# * marks the source's active call; other numbers are inactive results; i = inactive; nt = no result shown; ! = a repeat was not active. An excerpt weighted towards active compounds, which were near 7% of everything screened.
SMILES,AHR activator,proKLK7 act,ADAM10 inh,GRIN3A LBD mod,rCAG RNA binder,ADAM17 inh,ADAM10 confirm,ADAM17 ctr
Cc1ccc(NC(=O)c2cccc(S(=O)(=O)Nc3c(C)n(C)n(-c4ccccc4)c3=O)c2)cc1C,nt,0,5,1,11,-1,nt,nt
CCOC(=O)Nc1ccc2c(c1)N(C(=O)OCCN(C)C)c1ccccc1CC2,16,0,51*!,0,-4,-11,2,0
CN(C)CCCNC(=O)c1c(N)[nH]c(C(=O)c2ccc(Br)cc2)c1-c1ccc(Br)cc1,nt,0,-16,nt,2,-3,nt,nt
Cc1ccc(C(=O)Nc2ncccc2O)cc1S(=O)(=O)N1CCCCC1,11,0,6,0,1,-1,nt,nt
COC(=O)c1sccc1NC(=O)CSc1ccccc1NS(=O)(=O)c1ccc(Cl)cc1,8,0,18,-7,32,6,nt,nt
CC(C)NC(=O)C(=O)NCCCN1CCOCC1,0,1,-13,-2,2,-1,nt,nt
CC(CCN1CCC(C(O)(c2ccccc2)c2ccccc2)CC1)Oc1ccccc1C#N (centres undefined),nt,0,1,nt,2,3,nt,nt
Cc1ccc(-c2noc(CN(C(=O)C(c3ccccc3)c3ccccc3)C(C)C)n2)cc1,-3,0,20*,0,0,5,2,1
C=CC[C@@H](CC(=O)N[C@H](CO)Cc1ccccc1)C(=O)N[C@H](COC(=O)[C@@H](CC=C)CC(=O)OC(C)(C)C)Cc1c[nH]c2ccccc12,2,0,12,-2,-6,7,nt,nt
CCOC(=O)c1c(N)sc2c(OCC)c(Br)ccc12,27,-2,23*,nt,10,5,6,3
Cc1cccc(C(=O)NC(=S)N2CCN(C(=S)NC(=O)c3cccc(C)c3)CC2)c1,7,0,24*,-4,-1,3,1,0
O=C(/C=C/c1ccccc1)Nc1ccc(NC(=O)c2cccs2)cc1,-2,1,22*,29*,5,-2,2,1
C[C@H]1COc2cc(Br)ccc2S(=O)(=O)N1Cc1cn(Cc2ccc(C(F)(F)F)cc2)nn1,nt,0,-3,nt,2,-4,nt,nt
OC(CSc1c(Cl)cccc1Cl)CN1CCN(c2ccc(F)cc2)CC1 (centres undefined),2,0,21*,-13,2,11*,2,1
Oc1cccc(/C=N/N(Cc2ccccc2)c2ccccc2)c1,4,0,22*,16*,15,9,13,5
C[C@H]1C2CC(OC(=O)Nc3cccc(C(F)(F)F)c3)C(C2)[C@H]2CCCCN21 (some centres undefined),nt,-1,-8,nt,-1,-5,nt,nt
CCCSC1=C(C#N)C(c2cccs2)C(C(=O)Nc2ccccc2)=C(C)N1 (centres undefined),6,-3,28*,-4,8,6,22*,7
COc1cccc(-c2csc(N3CCN(CC(=O)NNC(=O)c4ccc(Cl)cc4)CC3)n2)c1,13,0,20*,nt,4,5,0,0
Cn1c(=O)c2cc(NC(=O)NCc3ccccc3)ccc2n1Cc1ccc(Cl)cc1,nt,-14,i,nt,4,-241,nt,nt
COc1cc(C(=O)NNC(=S)NC(=O)c2ccc3c(c2)OCO3)cc(OC)c1OC,1,0,22*,0,18,6,3,3
COC(=O)c1c(NC(=O)CC2SC(N)=NC2=O)sc(C)c1C (centres undefined),5,-1,13,3,8,6,nt,nt
Cc1cc(C(=O)Nc2ccncc2)ccc1[N+](=O)[O-],-3,0,2,-2,0,0,nt,nt
COc1ccc(-n2c(COc3ccc(C)cc3)nnc2SCC(=O)c2ccc(-c3ccccc3)cc2)cc1,nt,0,5,nt,13,2,nt,nt
Cc1ccc(C2=N/C(=C\N3CCCCC3)C(=O)O2)cc1,-1,0,-5,0,2,-2,nt,nt
NC(=O)[C@@H]1CC2(CC(c3cccc(NC(=O)CC(c4ccccc4)c4ccccc4)c3)=NO2)CN1C(=O)COc1ccc(Cl)cc1 (some centres undefined),2,0,23*,9,15,8,14,4
SMILES,AHR activator,proKLK7 act,ADAM10 inh,GRIN3A LBD mod,rCAG RNA binder,ADAM17 inh,ADAM10 confirm,ADAM17 ctr
COc1ccc(-c2nc(CN3CCN(Cc4ccccc4)CC3)c(C)o2)cc1,10,0,79*,1,-5,-2,2,1
N#Cc1c(-c2ccc(F)cc2)ccnc1N1CCOCC1,0,1,-127,-1,-5,-44,nt,nt
Cc1ccc(SCCC(=O)OCC(=O)Nc2ccc(C(N)=O)cc2)cc1,0,0,95*,3,4,-4,0,0
Cc1ccc(S(=O)(=O)N2CCCC2C(c2ccccc2O)c2cn(C)c3ccccc23)cc1 (centres undefined),nt,0,-4,nt,7,-4,nt,nt
Cc1cccc(OCC(=O)NNC(=O)c2cc3ccccc3oc2=O)c1,-3,0,23*,0,2,7,23*,13*
CCN=c1scc(-c2ccco2)n1/N=C/c1ccc(O)cc1,-1,0,-11,4,18,-5,nt,nt
COC(=O)[C@]12C[C@H](CC(=O)NCc3cccc4ccccc34)C(=O)N(CCc3ccc(OC)c(OC)c3)C1=C[C@H](C(C)(C)C)O[C@@H]2C,nt,1,22*,nt,7,7,10,3
COc1ccc(CN2C(=O)c3ccnn3CC2(C)c2nnnn2-c2c(C)cccc2C)cc1 (centres undefined),nt,0,0,nt,3,-1,nt,nt
CCO[C@H]1OC(C(=O)NCc2ccccc2)=C[C@@H](c2cn(C(C)=O)c3ccccc23)[C@@H]1CCCO,7,0,26*,0,-3,3,4,2
COC(=O)CSc1nnc(-c2ccc(NS(=O)(=O)c3c(C(C)C)cc(C(C)C)cc3C(C)C)cc2)o1,nt,0,21*,nt,22,8,10,3
CC(C)COc1ccc(CNC(=S)Nc2ccccc2)cc1Cl,36,0,21*,15*,2,5,10,2
